Source: PubChem BioAssay AID624063 (Southern Research Specialized Biocontainment Screening …, 2012)
Entries with a potency or affinity are not part of this list. Values without a mark were called inactive. No rule for the calls is given here.

experiment: VEEV TC-83 cytopathic effect inhibitors, confirmation, cell-based, set 4 (AID 624063); conditions: VEEV TC-83 infected cells; series mostly up to 25 µM; inhibition: at the top concentration

Structure (SMILES) | inhibition
O=C(NCc1ccco1)C1CCN(C(=O)c2cc3sccc3n2Cc2ccc(F)cc2)CC1 | 13.5%
CCN1CCN(Cc2nc3ccccc3c(=O)n2-c2ccccc2F)CC1 | -5%
CC(C)(C)OC(=O)N1CCN(Cc2nc3ccc([N+](=O)[O-])cc3c(=O)n2-c2ccccc2F)CC1 | 1.6%
CCN1CCN(Cc2nc3ccc(C(F)(F)F)cc3c(=O)n2-c2ccccc2F)CC1 | 20.2%
